ADAM10 inh: human ADAM10 inhibitors, primary screen, biochemical, QFRET, HTS | recombinant ADAM10, EDANS/DABCYL FRET peptide cleavage, 3 h | inhibition, % at 7 µM | hit rate 0.62% among 370,000;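 active = inhibition above a per-campaign cutoff equal to the mean of compounds falling between control-based bounds plus 3 SD, cut at about 20% in these data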
PLC-gamma1 inh: PLC-gamma1 enzyme inhibitors, primary screen, biochemical, fluorescence, purified enzyme; fluorogenic substrate; inhibition, % at 12.2 µM; hit rate 0.84% among 370,000; AID 720700, 2013
PLC-beta3 inh: human PLC-beta3 inhibitors, primary screen, biochemical, fluorescence | 1-phosphatidylinositol 4,5-bisphosphate phosphodiesterase beta-3 (Homo sapiens), Q01970 | Purified PLC-beta3, fluorogenic substrate | inhibition, % at 12.2 µM | hit rate 0.18% among 370,000 | AID 720704, 2013; in the data active = inhibition above about 11%
ADAM17 inh: ADAM17 inhibitors, primary screen, biochemical, QFRET; recombinant ADAM17, EDANS/DABCYL FRET peptide cleavage; inhibition, % at 6.95 µM; hit rate 0.83% among 370,000; AID 720648, 2013;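 active = inhibition above the mean of compounds lying between control limits plus 3 SD, set per campaign, cut at about 8.5% in these data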
Target sequence (P78536 215-824 limits assumed): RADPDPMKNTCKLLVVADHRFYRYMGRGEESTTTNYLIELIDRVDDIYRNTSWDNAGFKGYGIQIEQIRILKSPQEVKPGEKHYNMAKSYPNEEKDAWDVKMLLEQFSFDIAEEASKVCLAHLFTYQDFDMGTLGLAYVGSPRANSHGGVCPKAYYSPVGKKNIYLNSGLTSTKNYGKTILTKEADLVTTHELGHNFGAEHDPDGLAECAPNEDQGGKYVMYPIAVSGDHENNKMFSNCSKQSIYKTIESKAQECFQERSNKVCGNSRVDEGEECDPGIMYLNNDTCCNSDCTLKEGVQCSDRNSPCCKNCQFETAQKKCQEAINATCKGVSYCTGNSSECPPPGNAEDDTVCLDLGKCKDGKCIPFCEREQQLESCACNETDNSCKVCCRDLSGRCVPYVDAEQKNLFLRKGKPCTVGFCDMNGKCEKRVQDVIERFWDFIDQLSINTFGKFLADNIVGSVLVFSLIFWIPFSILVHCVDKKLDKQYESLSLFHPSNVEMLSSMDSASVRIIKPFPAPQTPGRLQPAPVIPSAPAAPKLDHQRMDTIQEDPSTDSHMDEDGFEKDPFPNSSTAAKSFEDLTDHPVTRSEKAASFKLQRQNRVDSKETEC
HGIII-sPLA2 inh: human group III sPLA2 inhibitors, primary screen, biochemical, QFRET, BODIPY PC-A2 liposome substrate. Group 3 secretory phospholipase A2 (Homo sapiens), Q9NZ20. QFRET BODIPY PC-A2 liposome hydrolysis, fluorescence. inhibition, % at 12.2 µM. hit rate 0.56% among 370,000;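 active = inhibition above mean plus 3 SD of compounds lying within the high and low control bounds, cut at about 19% in these data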
KLK7 zymogen act: proKLK7 zymogen activators, primary screen, biochemical, fluorescence intensity | Kallikrein-7 (Homo sapiens), P49862 | purified proKLK7, EDANS-DABCYL substrate fluorescence; 100% is mature enzyme control, 0% vehicle | activation, % at 7 µM | hit rate 0.9% among 370,000 | AID 652039, 2013;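 active = activation above the mean of all tested compounds plus 3 SD, computed per campaign excluding outliers beyond control limits, cut at about 13% in these data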
PLCg1 ctr: PLC-gamma1 enzyme inhibitors, counter-screen for PLC-beta3 inhibitor project, biochemical, fluorescence | inhibition, % at 12.3 µM | AID 743258, 2014 | shares compounds with PLC-gamma1 inh | purified PLC-gamma1, fluorogenic substrate | hit rate 3.1% among 3,300
PLCbeta3 conf: PLC-beta3 inhibitor confirmation, biochemical, fluorescence, purified enzyme; shares compounds with PLC-gamma1 inh; fluorogenic substrate fluorescence; inhibition, % at 12.3 µM; hit rate 1% among 3,300; in the data active = inhibition above about 11%
Each line names hits and unclear results; the compound was inactive in the other large screens (follow-up assays come after a bar, where shown). The list is not random: actives were taken first. Their share in the collection is about 3.4%. Cut-off read from the data, not from the text of the source, unless noted: active = inhibition above about 9.5%; inactive = the rest.

COc1ccc(-c2nnc(SCC(=O)N/N=C/c3ccccc3C(=O)O)n2-c2ccccc2)cc1	PLC-gamma1 inh 14 | PLCg1 ctr inactive | PLCbeta3 conf inactive
COc1ccc(CCN(C)C(=O)CN2C(=O)NC3(CCCc4ccccc43)C2=O)cc1OC (configuration not stated)	PLC-gamma1 inh 12 | PLCg1 ctr inactive | PLCbeta3 conf inactive
CC(C)C[C@@H](CO)N1CCN(C)CCC1=O	PLC-gamma1 inh 14 | PLCg1 ctr inactive | PLCbeta3 conf inactive
CCOC(=O)c1sc(NC(=S)NC(=O)C23CC4CC(CC(C4)C2)C3)cc1C	none
COc1cc(-c2nnc(SCC3(c4ccccc4)OCCO3)o2)cc(OC)c1OC	PLC-gamma1 inh 12 | PLCg1 ctr inactive | PLCbeta3 conf inactive
COc1ccc(CNS(=O)(=O)c2ccc(S(=O)(=O)N3CCCCC3)cc2)cc1	PLC-gamma1 inh 11 | PLCg1 ctr inactive | PLCbeta3 conf inactive
Cc1ccccc1NC(=O)COc1ccc2c(c1)OC(C)(C)CC2=O	none
O=C(Nc1ccc(F)cc1)OCc1cn(Cc2ccc(F)c(F)c2)nn1	none
COc1ccc(C(=O)NCCNc2ccc([N+](=O)[O-])cc2)cc1OC	none
COC(=O)CN(Cc1cn(Cc2ccccc2)nn1)S(=O)(=O)c1ccccc1Br	none
CCOc1ccc(Nc2nc(-c3cccnc3)cs2)cc1	PLC-gamma1 inh 12 | PLCg1 ctr inactive | PLCbeta3 conf inactive
C[C@H]1CNC(=O)C(=O)N1C[C@H](Cc1ccc(O)cc1)NC(=O)CC12CC3CC(CC(C3)C1)C2	PLC-beta3 inh 12 | PLCg1 ctr inactive | PLCbeta3 conf inactive
COc1ccc(C(C[N+](=O)[O-])c2c(C)[nH]n(-c3ccccc3)c2=O)cc1 (configuration not stated)	PLC-gamma1 inh 10 | PLCg1 ctr inactive | PLCbeta3 conf inactive
Cc1ccc2nc(N3CCN(C(=O)CCCC(=O)O)CC3)nc(-c3ccccc3)c2c1	none
Cc1nn(-c2ccccc2)c(Cl)c1C(=O)NCCCCNC(=O)c1c(C)nn(-c2ccccc2)c1Cl	PLC-gamma1 inh 12, PLC-beta3 inh 14 | PLCg1 ctr inactive | PLCbeta3 conf inactive
CCC(=O)NC(c1ccc([N+](=O)[O-])cc1)c1c(O)ccc2ccccc12 (configuration not stated)	none
Cc1ccc(CN2CCCCC(NC(=O)Nc3ccccc3)C2=O)cc1 (configuration not stated)	none
COc1cc(-c2noc(CCC(=O)Nc3cccnc3)n2)cc(OC)c1OC	PLC-beta3 inh 13 | PLCg1 ctr inactive | PLCbeta3 conf inactive
COc1ccc(-c2csc(N(CC3CCCO3)C(=O)c3ccc(C)cc3)n2)cc1 (configuration not stated)	PLC-gamma1 inh 14.4 | PLCg1 ctr inactive | PLCbeta3 conf inactive
Oc1ccc(C[C@@H]2CNCCN2CCCCC2CCCCC2)cc1	PLC-beta3 inh 14 | PLCg1 ctr inactive | PLCbeta3 conf inactive
Cc1ccc(NC(=S)NCc2ccc(Cl)cc2)c(C)c1	PLC-gamma1 inh 11 | PLCg1 ctr inactive | PLCbeta3 conf inactive
O=C(OC12CCCN(C1)/C(=C/c1ccncc1)C2)c1ccc(Cl)cc1 (configuration not stated)	none
C(=N\N1CCN(c2ccccn2)CC1)/c1ccccn1	PLC-gamma1 inh 9.7 | PLCg1 ctr inactive | PLCbeta3 conf inactive

Source: PubChem (The Scripps Research Institute Molecular Screening Center)
